{
  "source": "PubChem BioAssay (NCATS)",
  "key": {"[1]": {"molecular_target": "Mitogen-activated protein kinase 10 (Mus musculus) (UniProt Q61831)", "experiment": "JNK3 AlphaScreen Assay (AID 530);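 also: kinase came from lysate of stimulated human HepG2 cells; signal reports phosphorylation of biotinylated GST-cJun 1-79 at Ser73 with 10 µM ATP; series mostly up to about 57 µM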", "in_short": "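Activity was read by AlphaScreen after JNK3-containing HepG2 lysate (cytokine pre-activated) phosphorylated biotinylated GST-cJun with 10 uM ATP at room temperature. Phospho-Ser73 cJun antibody with Protein-A acceptor beads provided detection.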"}, "[2]": {"molecular_target": "3',5'-cyclic-AMP phosphodiesterase 4B (Homo sapiens) (UniProt Q07343)", "sequence (Q07343 whole entry, looked up)": "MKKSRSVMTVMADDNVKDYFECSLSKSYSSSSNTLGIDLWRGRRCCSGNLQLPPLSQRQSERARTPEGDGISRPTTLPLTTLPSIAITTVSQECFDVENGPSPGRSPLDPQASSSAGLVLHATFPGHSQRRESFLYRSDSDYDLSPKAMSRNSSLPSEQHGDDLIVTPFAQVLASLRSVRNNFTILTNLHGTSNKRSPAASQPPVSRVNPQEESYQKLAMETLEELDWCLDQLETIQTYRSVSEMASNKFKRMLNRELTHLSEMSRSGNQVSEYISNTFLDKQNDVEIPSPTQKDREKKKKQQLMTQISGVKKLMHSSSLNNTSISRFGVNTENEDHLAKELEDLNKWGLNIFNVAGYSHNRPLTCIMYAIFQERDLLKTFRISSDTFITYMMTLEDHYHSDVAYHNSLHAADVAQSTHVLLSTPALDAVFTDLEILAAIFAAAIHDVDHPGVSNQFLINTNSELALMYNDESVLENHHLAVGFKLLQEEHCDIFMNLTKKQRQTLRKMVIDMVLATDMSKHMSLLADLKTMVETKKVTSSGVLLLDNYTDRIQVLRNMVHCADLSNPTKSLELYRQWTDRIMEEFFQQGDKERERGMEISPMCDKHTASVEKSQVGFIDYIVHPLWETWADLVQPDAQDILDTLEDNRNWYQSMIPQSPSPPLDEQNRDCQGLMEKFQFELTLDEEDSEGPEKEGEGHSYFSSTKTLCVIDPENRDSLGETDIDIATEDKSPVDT", "experiment": "qHTS Assay for Inhibitors of PDE-IV (AID 607; active = well fitted activation curve with a large enough effect in the main read-out, with a control signal flat, not every such curve was filed as active)", "in_short": "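The readout is membrane depolarisation from a cAMP-sensing CNG channel, detected with a potential dye at ex 535/em 590. Cells were HEK293-derived (endogenous PDE-IV) at 1000 cells/well, titrated up to 22.9 uM final.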"}, "[3]": {"molecular_target": "Cytochrome P450 3A4 (Homo sapiens) (UniProt P08684)", "sequence (P08684 whole entry, looked up)": "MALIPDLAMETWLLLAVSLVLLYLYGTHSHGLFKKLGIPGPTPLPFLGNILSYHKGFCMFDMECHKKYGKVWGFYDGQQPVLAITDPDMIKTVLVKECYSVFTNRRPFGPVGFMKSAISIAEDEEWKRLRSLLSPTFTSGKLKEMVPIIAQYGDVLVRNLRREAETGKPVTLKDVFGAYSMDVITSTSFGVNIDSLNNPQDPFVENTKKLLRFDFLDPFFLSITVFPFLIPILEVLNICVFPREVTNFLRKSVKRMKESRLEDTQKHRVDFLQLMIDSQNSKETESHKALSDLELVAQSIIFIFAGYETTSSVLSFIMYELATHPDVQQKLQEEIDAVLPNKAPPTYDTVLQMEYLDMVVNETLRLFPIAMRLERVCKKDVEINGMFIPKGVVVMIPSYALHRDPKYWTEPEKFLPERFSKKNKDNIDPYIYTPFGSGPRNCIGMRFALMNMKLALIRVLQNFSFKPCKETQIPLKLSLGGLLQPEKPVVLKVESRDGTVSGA", "experiment": "qHTS Assay for Inhibitors and Substrates of Cytochrome P450 3A4 (AID 884; active = well fitted curve in the direction sought with a large enough effect; an effect the other way counts as inactive or inconclusive; also: nearly all actives have a fitted effect of over 50% in size; also: potency is read from the fitted curve at half-maximal effect)", "in_short": "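Luminescent readout of luciferin produced by CYP3A4 (20 nM) dealkylation of Luciferin-PPXE, 25 uM (its KM). NADPH-driven reaction ran 60 min at RT after 10 min compound preincubation; data scaled to 57 uM ketoconazole as 100% inhibition.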"}, "[4]": {"molecular_target": "Cytochrome P450 3A4 (Homo sapiens) (UniProt P08684)", "experiment": "qHTS Assay for Activators of Cytochrome P450 3A4 (AID 885; active = well fitted curve in the direction sought with a large enough effect; an effect the other way counts as inactive or inconclusive; also: nearly all actives have a fitted effect of over 65% in size)", "in_short": "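Activators are scored by enhanced luminescence from CYP3A4 conversion of luciferin-PPXE (25uM, equal to KM) to luciferin, after 60 min at RT with an NADPH-regenerating system.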"}, "[5]": {"molecular_target": "Cytochrome P450 2C19 (Homo sapiens) (UniProt P33261)", "sequence (P33261 whole entry, looked up)": "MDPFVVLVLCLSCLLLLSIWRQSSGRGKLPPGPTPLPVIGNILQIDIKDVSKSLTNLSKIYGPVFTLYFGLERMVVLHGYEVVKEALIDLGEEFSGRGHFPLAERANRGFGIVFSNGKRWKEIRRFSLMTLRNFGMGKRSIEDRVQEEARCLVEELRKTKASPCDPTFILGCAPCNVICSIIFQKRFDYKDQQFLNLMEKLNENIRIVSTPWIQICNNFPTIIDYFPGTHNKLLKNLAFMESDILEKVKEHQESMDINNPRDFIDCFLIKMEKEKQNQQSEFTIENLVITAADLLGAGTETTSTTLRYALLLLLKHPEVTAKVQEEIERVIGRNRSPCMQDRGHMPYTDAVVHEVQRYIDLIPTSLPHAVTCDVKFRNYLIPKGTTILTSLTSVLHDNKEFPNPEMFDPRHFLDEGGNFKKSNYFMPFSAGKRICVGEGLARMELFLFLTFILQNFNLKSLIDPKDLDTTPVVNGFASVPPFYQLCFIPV", "experiment": "qHTS Assay for Inhibitors and Substrates of Cytochrome P450 2C19 (AID 899; active = well fitted curve in the direction sought with a large enough effect; an effect the other way counts as inactive or inconclusive; also: potency is read from the fitted curve at half-maximal effect; nearly all actives have a fitted effect of over 60% in size)", "in_short": "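5 nM human CYP2C19 with 10uM Luciferin-H EGE (at KM) in 50mM KPO4, compound preincubated 10 min at 37C, then NADPH regeneration for 60 min at 37C. Luciferin read by luminescence after detection reagent; normalized to 57uM ketoconazole as full inhibition.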"}, "[6]": {"molecular_target": "Cytochrome P450 2C9 (Homo sapiens) (UniProt P11712)", "sequence (P11712 whole entry, looked up)": "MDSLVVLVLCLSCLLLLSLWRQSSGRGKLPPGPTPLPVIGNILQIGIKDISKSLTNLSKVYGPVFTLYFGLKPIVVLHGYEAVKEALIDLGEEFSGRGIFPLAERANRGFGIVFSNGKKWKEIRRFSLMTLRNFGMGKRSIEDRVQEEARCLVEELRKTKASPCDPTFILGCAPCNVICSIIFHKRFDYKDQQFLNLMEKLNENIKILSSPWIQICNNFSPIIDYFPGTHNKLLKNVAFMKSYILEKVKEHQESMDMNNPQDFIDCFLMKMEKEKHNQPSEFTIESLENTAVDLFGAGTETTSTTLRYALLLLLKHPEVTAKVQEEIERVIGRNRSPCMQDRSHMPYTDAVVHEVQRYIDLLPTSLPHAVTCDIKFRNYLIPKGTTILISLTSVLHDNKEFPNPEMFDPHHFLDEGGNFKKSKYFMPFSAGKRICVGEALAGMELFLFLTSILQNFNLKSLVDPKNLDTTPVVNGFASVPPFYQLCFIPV", "experiment": "qHTS Assay for Inhibitors and Substrates of Cytochrome P450 2C9 (AID 883; active = well fitted curve in the direction sought with a large enough effect; an effect the other way counts as inactive or inconclusive; also: potency is read from the fitted curve at half-maximal effect; nearly all actives have a fitted effect of over 60% in size)", "in_short": "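Human CYP2C9 (10nM) with Luciferin-H at 100uM (its KM) in 25mM KPO4; compound preincubated 10 min at 37C, then NADPH regeneration for 60 min at 37C. Luciferin read by luminescence after detection reagent; normalized to 57uM sulphaphenazole as full inhibition.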"}},
  "note": "Results filed as inconclusive are left out. Where a call stands in place of a potency, no number is given. Activity calls are given as the source filed them. Unless noted, calls follow the shape of the dose curve; as a rule, active = well fitted curve in either direction with a large enough effect (not every such curve was filed as active); inconclusive = small, poorly fitted or top-dose-only effect, or another doubt; inactive = flat fitted curve, though single readings scatter.",
  "data": [
    {"smiles": "COC(=O)[C@@]1(Cc2ccccc2)[C@H]2c3cc(C(=O)N(C)C)n(Cc4ccccn4)c3C[C@H]2CN1C(=O)c1ccccc1", "values": [
      {"measurement": "outcome", "setting": "[1]", "value": "inactive"},
      {"measurement": "outcome", "setting": "[2]", "value": "inactive"}
    ]},
    {"smiles": "COCCn1c(C(=O)N2CCCC2)cc2c1C[C@H]1CN(C(=O)c3ccccc3)[C@@](Cc3ccccc3)(C(=O)OC)[C@@H]21", "values": [
      {"measurement": "outcome", "setting": "[1]", "value": "inactive"},
      {"measurement": "outcome", "setting": "[2]", "value": "inactive"}
    ]},
    {"smiles": "C[C@@H](C(=O)NCc1ccccc1)[C@H]1C[C@]1(C)[C@H](NC(=O)OCc1ccccc1)c1ccccc1", "values": [
      {"measurement": "outcome", "setting": "[1]", "value": "inactive"},
      {"measurement": "outcome", "setting": "[2]", "value": "inactive"}
    ]},
    {"smiles": "Cc1cc(CNC(=O)[C@H](C)[C@@H]2C[C@@]2(C)[C@@H](NC(=O)OCc2ccccc2)c2ccccc2)nn1C", "values": [
      {"measurement": "outcome", "setting": "[1]", "value": "inactive"},
      {"measurement": "outcome", "setting": "[2]", "value": "inactive"}
    ]},
    {"smiles": "COC(=O)[C@@]1(Cc2ccccc2)[C@@H]2[C@@H](CC(=O)[C@H]2CC(=O)C(=O)N(C)C)CN1C(=O)c1ccccc1", "values": [
      {"measurement": "outcome", "setting": "[1]", "value": "inactive"},
      {"measurement": "outcome", "setting": "[2]", "value": "inactive"}
    ]},
    {"smiles": "COC(=O)[C@@]1(Cc2ccc(OC)cc2)[C@H]2c3cc(C(=O)N(C)C)n(Cc4ccc(OC(F)(F)F)cc4)c3C[C@H]2CN1C(=O)c1ccccc1", "values": [
      {"measurement": "outcome", "setting": "[1]", "value": "inactive"},
      {"measurement": "outcome", "setting": "[2]", "value": "inactive"}
    ]},
    {"smiles": "Cc1cc(CNC(=O)[C@H](C)[C@H]2C[C@]2(C)[C@H](NC(=O)OCc2ccccc2)c2ccccc2)nn1C", "values": [
      {"measurement": "outcome", "setting": "[1]", "value": "inactive"},
      {"measurement": "outcome", "setting": "[2]", "value": "inactive"}
    ]},
    {"smiles": "COC(=O)[C@@]1(Cc2ccc(OC)cc2)[C@H]2c3cc(C(=O)N4CCCC4)n(Cc4ccccn4)c3C[C@H]2CN1C(=O)c1ccccc1", "values": [
      {"measurement": "outcome", "setting": "[1]", "value": "inactive"},
      {"measurement": "outcome", "setting": "[2]", "value": "inactive"}
    ]},
    {"smiles": "Cc1ccc(CNC(=O)[C@H](C)[C@@H]2C[C@@]2(C)[C@@H](NC(=O)OCc2ccccc2)c2ccccc2)o1", "values": [
      {"measurement": "outcome", "setting": "[1]", "value": "inactive"},
      {"measurement": "outcome", "setting": "[2]", "value": "inactive"}
    ]},
    {"smiles": "COC(=O)[C@@]1(Cc2ccccc2)C=C[C@@H](C)N1C(=O)c1ccccc1", "values": [
      {"measurement": "outcome", "setting": "[1]", "value": "inactive"},
      {"measurement": "Potency", "setting": "[3]", "value": "inactive"}
    ]},
    {"smiles": "COC(=O)[C@@]1(Cc2ccccc2)[C@H]2c3cc(C(=O)N(C)C)n(Cc4nc5ccccc5[nH]4)c3C[C@H]2CN1C(=O)c1ccccc1", "values": [
      {"measurement": "outcome", "setting": "[1]", "value": "inactive"},
      {"measurement": "outcome", "setting": "[2]", "value": "inactive"}
    ]},
    {"smiles": "COC(=O)[C@@]1(Cc2ccc(OC)cc2)[C@H]2c3cc(C(=O)N(C)C)n(CCSCCO)c3C[C@H]2CN1C(=O)c1ccccc1", "values": [
      {"measurement": "outcome", "setting": "[1]", "value": "inactive"},
      {"measurement": "outcome", "setting": "[2]", "value": "inactive"}
    ]},
    {"smiles": "COC(=O)[C@@]1(Cc2ccc(OC)cc2)[C@H]2c3cc(C(=O)N4CCCC4)n(Cc4nc5ccccc5[nH]4)c3C[C@H]2CN1C(=O)c1ccccc1", "values": [
      {"measurement": "outcome", "setting": "[1]", "value": "inactive"},
      {"measurement": "outcome", "setting": "[2]", "value": "inactive"},
      {"measurement": "Potency", "setting": "[3]", "value": "2 µM (active)"},
      {"measurement": "Potency", "setting": "[4]", "value": "inactive"}
    ]},
    {"smiles": "COC(=O)[C@@]1(Cc2ccc(OC)cc2)[C@H]2c3cc(C(=O)N(C)C)n(CCc4ccc(OC)c(Br)c4)c3C[C@H]2CN1C(=O)c1ccccc1", "values": [
      {"measurement": "outcome", "setting": "[1]", "value": "inactive"},
      {"measurement": "outcome", "setting": "[2]", "value": "inactive"}
    ]},
    {"smiles": "CCCCCCN(C(=O)CCCCCN1C(=O)NC(C2CC2)C(C(=O)OCc2ccccc2)=C1C)C(C(=O)NCCCC)c1ccc(OCC(=O)OC)c(C(=O)OC)c1", "note": "(stereo unspecified)", "values": [
      {"measurement": "outcome", "setting": "[1]", "value": "inactive"},
      {"measurement": "Potency", "setting": "[3]", "value": "3.98 µM (active)"}
    ]},
    {"smiles": "COC(=O)N1CC=CC1(C)C(=O)NCC1CC1", "note": "(stereo unspecified)", "values": [
      {"measurement": "outcome", "setting": "[1]", "value": "inactive"},
      {"measurement": "Potency", "setting": "[3]", "value": "inactive"}
    ]},
    {"smiles": "COC(=O)[C@@]1(Cc2ccc(OC)cc2)[C@@H]2[C@@H](CC(=O)[C@H]2CC(=O)C(=O)N(C)C)CN1C(=O)c1ccccc1", "values": [
      {"measurement": "outcome", "setting": "[1]", "value": "inactive"},
      {"measurement": "outcome", "setting": "[2]", "value": "inactive"},
      {"measurement": "Potency", "setting": "[4]", "value": "inactive"}
    ]},
    {"smiles": "COC(=O)[C@@]1(Cc2ccc(F)cc2)[C@H]2c3cc(C(=O)N4CCCC4)n(Cc4cc(F)cc5c4OCOC5)c3C[C@H]2CN1C(=O)c1ccccc1", "values": [
      {"measurement": "outcome", "setting": "[1]", "value": "inactive"},
      {"measurement": "outcome", "setting": "[2]", "value": "inactive"}
    ]},
    {"smiles": "CCC/C=C(\\CCC)C(NS(C)(=O)=O)c1ccccc1", "note": "(stereo unspecified)", "values": [
      {"measurement": "outcome", "setting": "[1]", "value": "inactive"},
      {"measurement": "outcome", "setting": "[2]", "value": "inactive"},
      {"measurement": "Potency", "setting": "[4]", "value": "inactive"},
      {"measurement": "Potency", "setting": "[5]", "value": "7.94 µM (active)"}
    ]},
    {"smiles": "CC(Cc1ccccc1)C(=O)Nc1ccccc1", "note": "(stereo unspecified)", "values": [
      {"measurement": "outcome", "setting": "[1]", "value": "inactive"},
      {"measurement": "Potency", "setting": "[3]", "value": "inactive"}
    ]},
    {"smiles": "COC(=O)[C@@]1(Cc2ccccc2)[C@H]2c3cc(C(=O)N4CCCC4)n(CCN4CNCC4=O)c3C[C@H]2CN1C(=O)c1ccccc1", "values": [
      {"measurement": "outcome", "setting": "[1]", "value": "inactive"},
      {"measurement": "outcome", "setting": "[2]", "value": "inactive"},
      {"measurement": "Potency", "setting": "[6]", "value": "2 µM (active)"},
      {"measurement": "Potency", "setting": "[4]", "value": "inactive"}
    ]},
    {"smiles": "COC(=O)[C@@]1(Cc2ccc(F)cc2)[C@H]2c3cc(C(=O)N4CCCC4)n(CCc4ccccn4)c3C[C@H]2CN1C(=O)c1ccccc1", "values": [
      {"measurement": "outcome", "setting": "[1]", "value": "inactive"},
      {"measurement": "outcome", "setting": "[2]", "value": "inactive"}
    ]},
    {"smiles": "CC(C)CC1(C(=O)O)C=CCN1C(=O)c1ccccc1", "note": "(stereo unspecified)", "values": [
      {"measurement": "outcome", "setting": "[1]", "value": "inactive"},
      {"measurement": "Potency", "setting": "[3]", "value": "inactive"}
    ]},
    {"smiles": "COC(=O)N1CC=CC1(C)C(=O)O", "note": "(stereo unspecified)", "values": [
      {"measurement": "outcome", "setting": "[1]", "value": "inactive"},
      {"measurement": "Potency", "setting": "[3]", "value": "inactive"}
    ]},
    {"smiles": "COC(=O)[C@@]1(Cc2ccc(F)cc2)[C@H]2c3cc(C(=O)N4CCCC4)n(Cc4ccc(S(C)(=O)=O)cc4)c3C[C@H]2CN1C(=O)c1ccccc1", "values": [
      {"measurement": "outcome", "setting": "[1]", "value": "inactive"},
      {"measurement": "outcome", "setting": "[2]", "value": "inactive"},
      {"measurement": "Potency", "setting": "[4]", "value": "inactive"}
    ]},
    {"smiles": "CCCn1c(C)nc2c(NCCCN(C)C)nc(C)nc21", "values": [
      {"measurement": "outcome", "setting": "[1]", "value": "inactive"},
      {"measurement": "Potency", "setting": "[3]", "value": "inactive"}
    ]},
    {"smiles": "COC(=O)[C@@]1(Cc2ccccc2)[C@H]2c3cc(C(=O)N(C)C)n(Cc4c(CO)[nH]cc(C)c4=O)c3C[C@H]2CN1C(=O)c1ccccc1", "values": [
      {"measurement": "outcome", "setting": "[1]", "value": "inactive"},
      {"measurement": "outcome", "setting": "[2]", "value": "inactive"},
      {"measurement": "Potency", "setting": "[6]", "value": "0.631 µM (active)"},
      {"measurement": "Potency", "setting": "[3]", "value": "1.58 µM (active)"},
      {"measurement": "Potency", "setting": "[4]", "value": "inactive"},
      {"measurement": "Potency", "setting": "[5]", "value": "3.16 µM (active)"}
    ]}
  ]
}
